Measurements taken from PubChem BioAssay (NCATS).
Results filed as inconclusive are left out. Activity calls are given as the source filed them. Calls come from the whole dose curve; as a rule, active = well fitted curve in the direction sought with a large enough effect; inconclusive = small, poorly fitted or top-dose-only effect, or another doubt; inactive = no such curve, though single readings can be large; an effect the other way counts as inactive or inconclusive.

Key:
NIH3T3 = test: qHTS assay to identify novel small-molecules to repurpose for Merkel cell carcinoma treatment (AID 1296009); conditions: MCC and control cell lines, CellTiter-Glo viability, 72 h; at 44.8 µM (top of the series) unless noted; note: nearly all actives have a fitted effect of over 60% in size
Outline: (§1)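 CellTiter-Glo luminescence after 72 hr compound exposure at 37 degree celsius gave cell viability. Libraries NPC and MIPE were run as 8- and 11-point dose responses; RLUs normalized to DMSO (negative) and no-cell (cytotoxicity) controls.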

C33A = test: Primary qHTS to identify gynecologic anti-cancer compounds using libraries of approved drugs and bioactive compounds (AID 1345084); conditions: Gynecologic cancer cell panel viability, ATPlite luminescence, 48 h; series mostly up to 57.5 µM; note: nearly all actives have a fitted effect of over 55% in size
Outline: (§2)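 Five-concentration response, 48 h; readout is ATP-driven luciferase luminescence.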

CAOV3 = test: as above; conditions: Gynecologic cancer cell panel viability, ATPlite luminescence, 48 h; series mostly up to 57.5 µM
Outline: as §2

CASKI = test: as above; conditions: Gynecologic cancer cell panel viability, ATPlite luminescence, 48 h; series mostly up to 57.5 µM
Outline: as §2

Es-2 = test: as above; conditions: Gynecologic cancer cell panel viability, ATPlite luminescence, 48 h; series mostly up to 57.5 µM
Outline: as §2

HeLa = test: as above; conditions: Gynecologic cancer cell panel viability, ATPlite luminescence, 48 h; series mostly up to 57.5 µM
Outline: as §2

Hek293T = test: as above; conditions: Gynecologic cancer cell panel viability, ATPlite luminescence, 48 h, control line for the selectivity index; series mostly up to 57.5 µM
Outline: as §2

JEG-3 = test: as above; conditions: Gynecologic cancer cell panel viability, ATPlite luminescence, 48 h; series mostly up to 57.5 µM
Outline: as §2

OV90 = test: as above; conditions: Gynecologic cancer cell panel viability, ATPlite luminescence, 48 h; series mostly up to 57.5 µM
Outline: as §2

PA-1 = test: as above; conditions: Gynecologic cancer cell panel viability, ATPlite luminescence, 48 h; series mostly up to 57.5 µM
Outline: as §2

SKOV3 = test: as above; conditions: Gynecologic cancer cell panel viability, ATPlite luminescence, 48 h; series mostly up to 57.5 µM
Outline: as §2

Tov-21-G = test: as above; conditions: Gynecologic cancer cell panel viability, ATPlite luminescence, 48 h; series mostly up to 57.5 µM
Outline: as §2

Tov112D = test: as above; conditions: Gynecologic cancer cell panel viability, ATPlite luminescence, 48 h; series mostly up to 57.5 µM
Outline: as §2

MCC-13 = test: qHTS assay to identify novel small-molecules to repurpose for Merkel cell carcinoma treatment (AID 1296009); conditions: MCC and control cell lines, CellTiter-Glo viability, 72 h; series mostly up to 46 µM; note: nearly all actives have a fitted effect of over 60% in size
Outline: as §1

MCC-26 = test: as above; conditions: MCC and control cell lines, CellTiter-Glo viability, 72 h; series mostly up to 46 µM
Outline: as §1

MKL-1 = test: as above; conditions: MCC and control cell lines, CellTiter-Glo viability, 72 h; series mostly up to 46 µM
Outline: as §1

MKL-2 = test: as above; conditions: MCC and control cell lines, CellTiter-Glo viability, 72 h; series mostly up to 46 µM
Outline: as §1

UISO = test: as above; conditions: MCC and control cell lines, CellTiter-Glo viability, 72 h; series mostly up to 46 µM
Outline: as §1

WaGa = test: as above; conditions: MCC and control cell lines, CellTiter-Glo viability, 72 h; series mostly up to 46 µM
Outline: as §1

[1] = Drug repurposing screens with cells derived from glioblastoma tumor samples (AID 1345199); conditions: GBM patient neurospheres viability, ATP luminescence, 48 h; note: nearly all actives have a fitted effect of over 40% in size
Outline: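 Primary testing used CD133+ neurospheres from four GBM patients, seven concentrations, 48 h exposure and ATP-based viability; confirmation added three slower-growing patient lines.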
% is set by controls: 0 for no effect and ±100 for the full control effect.

C=C1CCC[C@]2(C)C[C@]3(O)OC(=O)C(C)=C3C[C@@H]12
inactive: outcome (NIH3T3) | Potency (C33A) | Potency (CAOV3) | Potency (CASKI) | Potency (Es-2) | Potency (HeLa) | Potency (Hek293T) | Potency (JEG-3) | Potency (OV90) | Potency (PA-1) | Potency (SKOV3) | Potency (Tov-21-G) | Potency (Tov112D)

COc1cc([C@@H]2Oc3c(OC)cc(CCCO)cc3[C@@H]2CO[C@@H]2O[C@H](CO)[C@@H](O)[C@H](O)[C@H]2O)ccc1O
inactive: outcome (NIH3T3) inactive [at 17.4 µM] | Potency (C33A) | Potency (CAOV3) | Potency (CASKI) | Potency (Es-2) | Potency (HeLa) | Potency (Hek293T) | Potency (JEG-3) | Potency (OV90) | Potency (PA-1) | Potency (SKOV3) | Potency (Tov-21-G) | Potency (Tov112D)

COc1cc(/C=C/C(=O)OC2CC3CCC2(C)C3(C)C)ccc1O (centres undefined)
inactive: outcome (NIH3T3) | Potency (C33A) | Potency (CAOV3) | Potency (CASKI) | Potency (Es-2) | Potency (HeLa) | Potency (Hek293T) | Potency (JEG-3) | Potency (OV90) | Potency (PA-1) | Potency (SKOV3) | Potency (Tov-21-G) | Potency (Tov112D)

CC(=O)O[C@H](C[C@@H](C)[C@H]1C(=O)[C@H](O)[C@@]2(C)[C@@H]3CCC4C(C)(C)[C@@H](O[C@@H]5OC[C@H](O)[C@H](O)[C@H]5O)CC[C@@]45C[C@@]35CC[C@]12C)[C@@H]1OC1(C)C (some centres undefined)
inactive: outcome (NIH3T3) inactive [at 17.4 µM] | Potency (C33A) | Potency (CAOV3) | Potency (CASKI) | Potency (Es-2) | Potency (HeLa) | Potency (Hek293T) | Potency (JEG-3) | Potency (OV90) | Potency (PA-1) | Potency (SKOV3) | Potency (Tov-21-G) | Potency (Tov112D)

CN1Cc2c(N)cccc2C(c2ccccc2)C1 (centres undefined)
inactive: outcome (MCC-13) | outcome (MCC-26) | outcome (MKL-1) | outcome (MKL-2) | outcome (NIH3T3) | outcome (UISO) | outcome (WaGa) | Potency (C33A) | Potency (CAOV3) | Potency (CASKI) | Potency (Es-2) | Potency (HeLa) | Potency (Hek293T) | Potency (JEG-3) | Potency (OV90) | Potency (PA-1) | Potency (SKOV3) | Potency (Tov-21-G) | Potency (Tov112D) | activity, negative = cell killing ([1]; at 45.9 µM (top of the series), tumour line B) -10.9% | activity, negative = cell killing ([1]; at 45.9 µM (top of the series), tumour line D) -22.4% | activity, negative = cell killing ([1]; at 46 µM (top of the series), tumour line A) -25.6% | activity, negative = cell killing ([1]; at 46.1 µM (top of the series), tumour line C) -16.4%

N#CCc1ccc(O)cc1O[C@@H]1O[C@H](CO)[C@@H](O)[C@H](O)[C@H]1O
inactive: outcome (NIH3T3) | Potency (C33A) | Potency (CAOV3) | Potency (CASKI) | Potency (Es-2) | Potency (HeLa) | Potency (Hek293T) | Potency (JEG-3) | Potency (OV90) | Potency (PA-1) | Potency (SKOV3) | Potency (Tov-21-G) | Potency (Tov112D)

COc1cc(C[C@H]2COC(=O)[C@@H]2Cc2ccc(O)c(OC)c2)ccc1O
inactive: outcome (NIH3T3) | Potency (C33A) | Potency (CAOV3) | Potency (CASKI) | Potency (Es-2) | Potency (HeLa) | Potency (Hek293T) | Potency (JEG-3) | Potency (OV90) | Potency (PA-1) | Potency (SKOV3) | Potency (Tov-21-G) | Potency (Tov112D)

CC1(C)CCC(C)(C)c2cc([C@@H](O)C(=O)Nc3ccc(C(=O)O)cc3F)ccc21
inactive: outcome (NIH3T3) | Potency (C33A) | Potency (CAOV3) | Potency (CASKI) | Potency (Es-2) | Potency (HeLa) | Potency (Hek293T) | Potency (JEG-3) | Potency (OV90) | Potency (PA-1) | Potency (SKOV3) | Potency (Tov-21-G) | Potency (Tov112D)

CC(NC(=O)CC(=O)O)c1nc2ccccc2c(=O)[nH]1 (centres undefined)
inactive: outcome (NIH3T3) | Potency (C33A) | Potency (CAOV3) | Potency (CASKI) | Potency (Es-2) | Potency (HeLa) | Potency (Hek293T) | Potency (JEG-3) | Potency (OV90) | Potency (PA-1) | Potency (SKOV3) | Potency (Tov-21-G) | Potency (Tov112D)

C=C1C(=O)OC2CC(C)=C(C(C)CCCO[C@@H]3O[C@H](CO)[C@@H](O)[C@H](O)[C@H]3O)C(O)C12 (some centres undefined)
inactive: outcome (NIH3T3) inactive [at 17.4 µM] | Potency (C33A) | Potency (CAOV3) | Potency (CASKI) | Potency (Es-2) | Potency (HeLa) | Potency (Hek293T) | Potency (JEG-3) | Potency (OV90) | Potency (PA-1) | Potency (SKOV3) | Potency (Tov-21-G) | Potency (Tov112D)

C[C@@H]1CC[C@]2(C(=O)O)CC[C@]3(C(=O)O)C(=CCC4[C@@]5(C)CC[C@H](O[C@@H]6O[C@@H](C)[C@H](O[C@@H]7O[C@H](CO)[C@@H](O)[C@H](O)[C@H]7O)[C@@H](O)[C@H]6O)C(C)(C)C5CC[C@]43C)C2[C@H]1C (some centres undefined)
inactive: outcome (NIH3T3) inactive [at 17.4 µM] | Potency (C33A) | Potency (CAOV3) | Potency (CASKI) | Potency (Es-2) | Potency (HeLa) | Potency (Hek293T) | Potency (JEG-3) | Potency (OV90) | Potency (PA-1) | Potency (SKOV3) | Potency (Tov-21-G) | Potency (Tov112D)

CC(C)(O)c1ccc2c(c1)C(O)CC1C(C)(C(=O)O)CCCC21C (centres undefined)
inactive: outcome (NIH3T3) | Potency (C33A) | Potency (CAOV3) | Potency (CASKI) | Potency (Es-2) | Potency (HeLa) | Potency (Hek293T) | Potency (JEG-3) | Potency (OV90) | Potency (PA-1) | Potency (SKOV3) | Potency (Tov-21-G) | Potency (Tov112D)

CC(=O)OC[C@@]12[C@H](O)C[C@@H](C)[C@]3(C[C@@H](c4ccoc4)OC3=O)[C@H]1C[C@H](O)C[C@]21CO1
inactive: outcome (NIH3T3) inactive [at 17.4 µM] | Potency (C33A) | Potency (CAOV3) | Potency (CASKI) | Potency (Es-2) | Potency (HeLa) | Potency (Hek293T) | Potency (JEG-3) | Potency (OV90) | Potency (PA-1) | Potency (SKOV3) | Potency (Tov-21-G) | Potency (Tov112D)
